# Screening results: PubChem, National Center for Advancing Translational Sciences (NCATS)
# DT40 TDP1 CPT = qHTS for Inhibitors of human tyrosyl-DNA phosphodiesterase 1 (TDP1): qHTS in cells in presence of CPT. chicken DT40 Tdp1-/-;hTDP1 cells + 20 nM CPT, ATP luminescence, 48 h. Potency, µM (top dose mostly 46.2 µM), actives largely listed as inhibitors. actives 12% (n = 420,000). AID 686979, 2013; note: nearly all actives have a fitted effect of over 55% in size
#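 Chicken DT40 Tdp1-/- cells complemented with human TDP1, 400 cells/well, exposed to compounds plus 20 nM camptothecin for at least 48 h at 37 C; viability read as ATP content by CellTiter-Glo luminescence.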
# IL1B secr inh = qHTS for Inhibitors of Inflammasome Signaling: IL-1-beta AlphaLISA Primary Screen. actives 4.7% (n = 360,000). activity change, % at 57.5 µM. THP-1 LPS/ATP IL-1B secretion, AlphaLISA, 16 h; active compounds read low; in the data active = activity change below about -50%; inconclusive = mostly about -30% to -49%
#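 Secreted IL-1B measured by AlphaLISA bead assay after 16 h compound exposure of THP-1 cells; compounds (final up to 57.5 uM) added 1 h before LPS (250 ng/mL) and ATP (1.25 mM) stimulation; lower signal means less secretion.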
# HepG2 tox = qHTS for Inhibitors of TGF-b: Cytotox Counterscreen; HepG2 CAGA-GFP viability, ATP luminescence, 18 h; AID 588856, 2011; Potency, µM (doses to about 46.1 µM), most hits filed as cytotoxic; actives 0.76% (n = 410,000)
#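 HepG2 CAGA-GFP cells (1000/well, DMEM with 1% FBS) received compound, then TGF-beta at 500 pg/mL final, and were incubated 18 hours at 37 degrees C. Viability was read by CellTiter-Glo luminescence. Media-only wells were set as complete cell-killing and DMSO as no toxicity.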
# DT40 TDP1 no CPT = qHTS for Inhibitors of human tyrosyl-DNA phosphodiesterase 1 (TDP1): qHTS in cells in absence of CPT. DT40 Tdp1-/- hTDP1 cells, no CPT, ATP luminescence, 48 h. Potency, µM (doses to about 46.2 µM), usual class: inhibitors. actives 15% (n = 420,000); note: nearly all actives have a fitted effect of over 55% in size
#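 Compound effects on proliferation are scored in DT40 Tdp1-/-;hTDP1 cells in the absence of CPT. ATP levels (CellTiter-Glo luminescence) are recorded after a ≥48 hr, 37 °C incubation.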
# TDP1 block = qHTS Assay for Inhibitors of Tyrosyl-DNA Phosphodiesterase (TDP1) | recombinant TDP1, AlphaScreen DNA substrate cleavage | Tyrosyl-DNA phosphodiesterase 1 (Homo sapiens), Q9NUW8 | Potency, µM (doses to about 130 µM), hits mostly inhibitors | actives 0.28% (n = 350,000); note: nearly all actives have a fitted effect of over 40% in size
# Target sequence (Q9NUW8 whole entry, looked up): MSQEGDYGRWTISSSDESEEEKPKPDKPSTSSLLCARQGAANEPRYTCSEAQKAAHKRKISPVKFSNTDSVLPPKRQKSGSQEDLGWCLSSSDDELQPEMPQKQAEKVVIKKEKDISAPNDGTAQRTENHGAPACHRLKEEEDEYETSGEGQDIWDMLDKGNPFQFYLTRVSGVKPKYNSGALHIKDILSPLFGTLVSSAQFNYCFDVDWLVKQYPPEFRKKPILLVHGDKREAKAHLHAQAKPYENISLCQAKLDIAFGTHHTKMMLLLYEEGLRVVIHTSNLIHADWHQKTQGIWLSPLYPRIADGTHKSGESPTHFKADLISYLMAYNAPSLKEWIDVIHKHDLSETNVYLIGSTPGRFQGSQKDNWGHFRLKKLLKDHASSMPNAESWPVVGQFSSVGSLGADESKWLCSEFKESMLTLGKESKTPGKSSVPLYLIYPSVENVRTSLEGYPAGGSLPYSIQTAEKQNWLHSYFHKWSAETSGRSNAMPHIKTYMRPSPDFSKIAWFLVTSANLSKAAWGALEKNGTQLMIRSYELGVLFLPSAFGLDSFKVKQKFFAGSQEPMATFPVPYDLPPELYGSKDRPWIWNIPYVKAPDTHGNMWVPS
#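 Recombinant E. coli-expressed Tdp1 (1 nM) preincubated with compound 15 min at RT, then 5'-biotin/3'-phosphotyrosine-FITC DNA substrate (15 nM) added for 5 min. AlphaScreen beads (10 ug/ml) added, 10 min RT; tyrosine-FITC cleavage read as signal loss.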
# TGFb inhibitor = qHTS for Inhibitors of TGF-b. HepG2 CAGA-GFP TGF-b/SMAD3 reporter, GFP fluorescence, 18 h; TGF-beta stimulated, 500 pg/mL final. Potency, µM (highest dose often 46.1 µM), actives largely listed as inhibitors. actives 1.2% (n = 410,000); note: nearly all actives have a fitted effect of over 65% in size
#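 Cell-based qHTS in HEPG2 carrying a CAGA-GFP Smad reporter; compounds added before 500 pg/mL final TGF-beta, 18 h incubation at 37 degrees C, GFP fluorescence quantified per cell by imaging cytometry.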
# A number is an active result; i = inactive; ? = inconclusive; nt = no result shown; [ ] = dose if it differs, or a comment. A selection: hits, their analogues and other compounds. The true share with any hit is near 18%. Unless noted, calls come from the whole dose curve; as a rule, active = well fitted curve in the direction sought with a large enough effect; inconclusive = small, poorly fitted or top-dose-only effect, or another doubt; inactive = no such curve, though single readings can be large; an effect the other way counts as inactive or inconclusive.
SMILES,DT40 TDP1 CPT,IL1B secr inh,HepG2 tox,DT40 TDP1 no CPT,TDP1 block,TGFb inhibitor
COc1cccc(NC(=O)Cn2c(=O)n(C)c(=O)c3sc4c(c32)COC(C)(C)C4)c1,i,i,i,i,i,i
COc1cc(C(=S)N2CCOCC2)cc(OC)c1OC(=O)c1ccc(C)cc1,i,i,i,i,i,i
CCOC(=O)Nc1ccc(S(=O)(=O)N2CCC(c3nc4ccccc4[nH]3)CC2)cc1,?,?,i,?,nt,i
CCCCOCCCNC1=NCCCCC1,i,i,i,i,i,i
COc1cc(=O)n2c(c1C(=O)NC(C)c1ccco1)CCN(C(=O)c1ccc(F)cc1Cl)CC2 (stereo unspecified),i,nt,nt,i,nt,nt
CC(C)(C)OC(=O)NC(Cc1ccccc1)C(=O)NC1COC2CC(n3ccc(=O)[nH]c3=O)OC12 (stereo unspecified),nt,nt,i,nt,i,i
Cc1ccc2c(CNCc3ccc(C)o3)c(C(=O)O)n(Cc3ccc(F)cc3)c2c1,?,nt,i,16µM,i,i
Clc1ccc(CN2CC[C@H]3C=CCc4cccc(c43)C2)cc1,?,i,i,21µM,i,i
CC1C(=O)C(C)(C)C(=O)OC1c1ccc([N+](=O)[O-])cc1 (stereo unspecified),i,i,i,i,nt,i
Nc1nc(N)c2c(ccc3nccc32)[nH]1,1.8µM,i,1.3µM,1µM,i,?
CCOc1ccc(CNC(=O)CSc2cc(=O)n(CC)c3ccccc23)cc1,i,nt,i,?,i,i
Cc1ccc(NC(=O)C(NC2CCCC2)c2ccccc2)cc1Cl (stereo unspecified),?,?,i,16µM,i,i
CCOC(=O)c1c(NC(=O)CSc2nc3ccccc3s2)sc(C(C)=O)c1C,7.3µM,i,i,16µM,i,?
COc1ccccc1-c1c(C)nn2c(N3CCN(c4ccc(F)cc4)CC3)cc(C)nc12,?,nt,i,i,i,i
COC(=O)C1(C(=O)OC)c2ccccc2N(S(=O)(=O)c2ccc(C)cc2)C1CC(=O)c1ccccc1 (stereo unspecified),?,i,nt,?,nt,nt
CN1OC[C@@H]2CN(C(=O)CCc3ccccc3)[C@H](c3cccc(Oc4ccccc4)c3)C[C@@H]21,?,i,i,?,nt,i
COc1ccc(S(=O)(=O)N(CC(=O)N2CCCCCC2)c2ccccc2OC)cc1,i,i,i,i,nt,i
COc1cccc(-c2cnc(-c3ccncc3)nc2C2CCN(C(=O)Cc3csc(C)n3)CC2)c1,i[9.04 µM],nt,nt,?,nt,nt
CCN(Cc1ccccc1)C(=O)Cn1cc(S(=O)(=O)NC)c(S(=O)(=O)NC)c1,i,i,i,i,nt,i
COCCNc1nc(NCc2ccccc2)c2cnn(C)c2n1,i,i,i,?,i,i
COc1ccc(/C=C/C(=O)Nc2c(C)nn(C)c2C)cc1COc1ccc(Cl)cc1Br,18.4µM,?,i,?,i,i
COC(=O)Cc1ccc(NC(=S)NCc2ccc(S(N)(=O)=O)cc2)cc1,21µM,i,i,i,nt,i
Oc1ccc(O)c(C=NNC(=S)NC2CC3CC2C2C=CCC32)c1 (stereo unspecified),18.4µM,i,i,?,nt,?
COc1ccccc1CN1C(=O)C(=O)c2cccc(C)c21,13µM,nt,i,6.5µM,i,i
O=C(COCc1cc(-c2cccs2)on1)N1CCN(c2ccc(F)cc2)CC1,18µM,nt,i,15µM,i,i
SMILES,DT40 TDP1 CPT,IL1B secr inh,HepG2 tox,DT40 TDP1 no CPT,TDP1 block,TGFb inhibitor
CC1=NN(c2ccccc2)C(=O)C1C=Nc1ccccc1O (stereo unspecified),?,i,i,18µM,i,i
CCCC(=O)OCCNc1cc(Sc2nc3ccccc3[nH]2)c2nonc2c1[N+](=O)[O-],2.3µM,-104,6.3µM,3.3µM,i,?
Cc1ccc(NC(=O)CC2SC(=O)N(c3ccccc3)C2=O)cc1 (stereo unspecified),9.2µM,i,i,7.31µM,i,i
C[C@H]1CN([C@@H](C)CO)C(=O)c2cc(Br)cnc2O[C@@H]1CN(C)C(=O)Nc1ccc(C(F)(F)F)cc1,20.6µM,i,i,23.1µM,nt,i
O=C(CCn1nc(-c2ccccc2)ccc1=O)N1CCN(c2ccccc2)CC1,?,?,i,i,nt,i
COc1ccc(NC(=O)CSc2nnc(-c3nonc3NC(C)=O)n2C)cc1Cl,?,nt,i,?,i,i
CC1(C)N=C(N)N=C(N)N1CCCCc1ccccc1,2.1µM,i,i,0.52µM,nt,i
Cc1ccc2nc3n(c(=O)c2c1)-c1ncccc1C(=O)NC3Cc1ccc(O)cc1 (stereo unspecified),i,i,i,i,nt,i
O=S(=O)(c1ccccc1)N1CCC[C@@]2(CCN(C(c3ccccc3)c3ccccc3)C2)C1,i,nt,nt,i,nt,nt
CCN1CCN(c2ccc(S(=O)(=O)N3CCOCC3)cc2NC(=O)/C=C/c2ccc([N+](=O)[O-])cc2)CC1,?,-106,i,2.9µM,nt,i
Cc1nn(-c2ccccc2)c(C)c1C=O,i,i,i,i,i,i
O=C(NCCCc1nc2ccccc2n1Cc1ccc(Cl)cc1Cl)c1ccco1,23µM,nt,i,?,i,?
Cc1ccc(C)c(N2CCN(S(=O)(=O)c3cc(C(=O)Nc4ccccc4C(F)(F)F)ccc3F)CC2)c1,11.6µM,nt,i,13µM,i,i
COc1ccc(N2CC(NC(=O)NC(C)(C)C)CC2=O)cc1 (stereo unspecified),i,i,i,i,i,i
CCc1nnc(NC(=O)CSc2nc3c([nH]c4ccccc43)c(=O)n2-c2cc(C)cc(C)c2)s1,?,nt,i,16.4µM,i,i
Cc1ccc(NC(=O)CSc2nc3ncccc3[nH]2)cc1F,?,nt,i,?,i,i
COc1ccc(NC(=O)C2(C)Cc3c(-c4ccc(NC(C)=O)cc4)ccnc3O2)cc1 (stereo unspecified),?,?,i,?,nt,i
Cc1ccc2[nH]c(O)c(N=NC(N)=S)c2c1,?,?,i,i,i,?
C=CCN(CC=C)C(=S)NC(=O)/C=C/c1ccccc1,?,i,i,23.1µM,i,?
COC(=O)[C@@H](NC(=O)N(C1CCCCC1)C1CCCCC1)C(C)C,11µM,i,i,13µM,i,i
COc1ccc(Cl)cc1NC(=O)CN(C)C(=O)c1ccc2c(c1)CC(c1ccccc1)OC2=O (stereo unspecified),14.6µM,i,i,16.4µM,i,i
